MPTP inh: permeability transition pore inhibition. inhibition, % at 10 µM. actives 1.4% (n = 360,000). isolated mouse mitochondria, Ca2+ swelling absorbance, 30 min;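 active = inhibition of 50% or more, scaled per plate between neutral and stimulator controls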;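 note: 0% = DMSO wells given calcium and 100% = 1 mM EGTA wells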
Beta cell apopt: blocks beta cell apoptosis; INS-1E cytokine-induced death, ATP luminescence, 48 h; percent of positive-control rescue, neutral wells zero; protection from apoptosis, % (no concentration beside the values); actives 0.8% (n = 300,000);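 active = Every replicate reaches about 75%, or at least half do and their mean reaches it too, limit read from the data; inconclusive = At least half of replicates reach the limit but their mean does not; inactive = Under half of replicates reach the limit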;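 note: 0% = cytokine-treated negative control wells and 100% = positive control rescue; higher means more ATP so stronger rescue from cytokine killing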
Calb FLC: affects C. albicans growth with fluconazole | C. albicans CaCi-2 (fluconazole-resistant clinical isolate) + fluconazole, Alamar Blue growth, 48 h | growth inhibition, % (concentration not given with the values) | actives 0.57% (n = 300,000);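 active = growth inhibition above about 58% in most replicates, limit read from the data, passing the limit was not always enough; inconclusive = exactly half the replicates above a set limit; inactive = most replicates below a set limit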;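 note: all wells also contain fluconazole at 8 µg/ml as a sub-toxic cotreatment; 0% = median of DMSO wells and 100% = median of geldanamycin control wells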
CSC inhib: blocks cancer stem cells. cancer stem cell-like cells viability, luminescence. inhibition, % at 7.5 µM. actives 1.1% (n = 300,000); in the data active = inhibition above about 75%; inconclusive = no clear call, values can overlap the other calls; tested in HMLE shEcad cells
Mdm2-MdmX inh: human Mdm2/MdmX binding inhibition; SaOS-2 split-luciferase Mdm2/MdmX complementation, luminescence; actives 3% (n = 330,000); inhibition, % at 8 µM; O15151+Q00987;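 active = inhibition of at least 50% at 8 µM in the primary screen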
Target sequence (O15151 whole entry, looked up): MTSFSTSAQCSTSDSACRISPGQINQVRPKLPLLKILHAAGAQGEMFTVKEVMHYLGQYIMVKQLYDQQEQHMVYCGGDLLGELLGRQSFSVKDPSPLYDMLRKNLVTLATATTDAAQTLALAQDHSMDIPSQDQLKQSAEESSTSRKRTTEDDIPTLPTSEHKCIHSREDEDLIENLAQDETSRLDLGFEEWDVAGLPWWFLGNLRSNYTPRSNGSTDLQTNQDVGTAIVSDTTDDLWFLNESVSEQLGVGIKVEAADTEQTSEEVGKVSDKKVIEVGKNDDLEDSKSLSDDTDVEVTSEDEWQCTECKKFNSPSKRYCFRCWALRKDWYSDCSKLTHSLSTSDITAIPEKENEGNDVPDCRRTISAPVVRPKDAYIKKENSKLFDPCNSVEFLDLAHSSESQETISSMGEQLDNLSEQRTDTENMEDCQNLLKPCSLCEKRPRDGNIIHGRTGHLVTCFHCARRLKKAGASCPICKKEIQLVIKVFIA
Target sequence (Q00987 whole entry, looked up): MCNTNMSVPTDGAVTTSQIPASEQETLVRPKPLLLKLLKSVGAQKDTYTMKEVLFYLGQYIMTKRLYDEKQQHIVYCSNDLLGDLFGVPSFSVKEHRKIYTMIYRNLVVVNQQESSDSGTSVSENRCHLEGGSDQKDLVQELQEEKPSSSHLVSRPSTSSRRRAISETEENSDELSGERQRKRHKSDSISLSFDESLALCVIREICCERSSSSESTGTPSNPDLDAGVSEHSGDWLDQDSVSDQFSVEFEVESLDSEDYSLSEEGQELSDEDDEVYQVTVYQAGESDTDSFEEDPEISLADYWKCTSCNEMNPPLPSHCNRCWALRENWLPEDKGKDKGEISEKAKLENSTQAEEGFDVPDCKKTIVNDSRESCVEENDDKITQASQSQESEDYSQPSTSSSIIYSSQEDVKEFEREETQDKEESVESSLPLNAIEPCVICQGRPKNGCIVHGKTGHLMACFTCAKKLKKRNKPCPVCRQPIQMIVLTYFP
Mdm2-MdmX conf: human Mdm2/MdmX binding inhibition, confirmed; inhibition, % at 8 µM; luminescent assay; actives 55% (n = 10,000); shares compounds with Mdm2-MdmX inh; in the data active = inhibition above about 40%
FLuc counter: inhibits full-length luciferase, flagging false Mdm2/MdmX hits. shares compounds with Mdm2-MdmX inh. SaOS-2 full-length luciferase counterscreen, luminescence. inhibition, % at 8 µM. actives 77% (n = 6,200);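 active = mean inhibition at 8 µM reaching about 37%, which flags the compound as non-specific, limit read from the data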;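 note: p53-null SaOS-2 cells with luciferase driven by a doxycycline-inducible promoter; compound on cells about two nights before reading with doxycycline added after day one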
The depositor's hits bear a star; u = inconclusive; x = no result given. Most compounds without a hit are left out; they make up all but 4.8% or so of the library.

SMILES | MPTP inh | Beta cell apopt | Calb FLC | CSC inhib | Mdm2-MdmX inh | Mdm2-MdmX conf | FLuc counter
Cc1ccc(-n2nnnc2SCC(=O)NC2CC2)cc1C | 0 | 2 | -10 | 18 | 5 | x | x
O=C(COC(=O)c1cc(S(=O)(=O)N2CCOCC2)c(Cl)cc1Cl)c1ccc[nH]1 | -1 | 0 | x | x | 33 | x | x
CC(=NO)c1cc(Br)c2cccc3c2c1CC3 | 2 | x | x | x | x | x | x
CN(C(=O)COC(=O)C1(C)CC1(Cl)Cl)c1c(N)n(Cc2ccccc2)c(=O)[nH]c1=O (configuration not stated) | -1 | -5 | x | 22 | 1 | x | x
CCCCCCSc1ccc([C@@H]2[C@H]3C(=O)N(C)C(=O)[C@H]3[C@]3(C(=O)OC)CCCCN23)cc1 | 1 | 8 | -16 | 30 | -8 | x | x
Cc1cccc(-n2c(C)cc(/C=C3\C(=N)N4N=C(CC(C)C)SC4=NC3=O)c2C)c1 | 12 | 3 | -7 | -4 | 25 | x | x
CC(C)C[C@@H]1CC2=C(C(=O)OC(C)(C)O2)[C@H](c2ccc(Cl)cc2)O1 | 0 | x | x | x | x | x | x
CN(C)c1ccc(/C=N/OC(=O)Nc2ccccc2Cl)cc1 | 1 | -7 | -21 | 2 | 39 | x | x
O=[N+]([O-])c1cc(S(=O)(=O)NCCCN2CCOCC2)ccc1Cl | 0 | -7 | 3 | 8 | 8 | x | x
COc1ccc(C2c3ccc(O)cc3Oc3ncn(Cc4ccco4)c(=N)c32)cc1 (configuration not stated) | 1 | -3 | 1 | 20 | 20 | x | x
COc1ccc(CCNc2cc(C)nc3c(-c4ccc(Cl)cc4)cnn23)cc1OC | 2 | -1 | 29 | 92* | 39 | x | x
NCC12CC3CC(C1)CC(c1ccc(Br)cc1)(C3)C2 | 1 | 7 | 49 | 22 | 72* | 31 | x
COc1ccc(-c2cc3c(=O)n(CC(=O)NC4CCN(Cc5ccccc5)CC4)ncn3n2)cc1 | 1 | 8 | -4 | -8 | 69* | 13 | x
CCN(CC)S(=O)(=O)c1ccc(N/N=C/c2cccnc2)nc1 | 1 | -3 | 1 | 8 | 0 | x | x
COc1ccc2cc(C3CC(c4ccco4)=NN3C(=O)CCC(=O)O)c(Cl)nc2c1 (configuration not stated) | 2 | -3 | 7 | 5 | 22 | x | x
COc1ccc(-c2csc(NC(C)c3nc4cc(Cl)c(Cl)cc4n3CCCO)n2)cc1 (configuration not stated) | 1 | 32 | 0 | -6 | 59* | 30 | x
CC(C)C1C(C#N)=C(N)Oc2n[nH]c(-c3ccc4ccccc4c3)c21 (configuration not stated) | 2 | 11 | 6 | 17 | 57* | 63* | 50*
COc1ccc(OC)c(CCNC(=O)CCCC(=O)n2ncc3cc(C)ccc32)c1 | -1 | -1 | -1 | 1 | 15 | x | x
CC(C)CCNc1nnnc2c1sc1nc(N3CCOCC3)c3c(c12)CC(C)(C)SC3 | -1 | 9 | 17 | 55 | 51* | 6 | x
CCOC(=O)C(C)(C)N(Cc1ccc(Cl)cc1)S(=O)(=O)c1ccc(Cl)c([N+](=O)[O-])c1 | x | -1 | -1 | 109* | 95* | 81* | 50*
CCOC(=O)c1cc(-c2ccccc2)n(CC2CC(c3ccc(OC)cc3)=NO2)n1 (configuration not stated) | -2 | -4 | -3 | 3 | 3 | x | x
CNC(=O)OC1CC2CC1[C@H]1CCCCN1C2=O (some centres not stated) | -2 | x | x | x | x | x | x
Cc1onc(-c2ccccc2)c1C(=O)NCc1ccco1 | 11 | -6 | -1 | 2 | 6 | x | x
O=C(Nc1ccc(S(=O)(=O)N2CCCC2)cc1)c1ccc([N+](=O)[O-])o1 | 0 | 47 | x | 29 | 67* | 31 | x
O=C(Nc1cccs1)Nc1nnc([C@@H]2C[C@H](O)[C@@H](CO)O2)s1 | -1 | x | x | x | x | x | x
SMILES | MPTP inh | Beta cell apopt | Calb FLC | CSC inhib | Mdm2-MdmX inh | Mdm2-MdmX conf | FLuc counter
CN(C(=O)c1ccccc1C(=O)OCC(=O)Nc1cccc(Br)c1)c1ccccc1 | 1 | -5 | x | x | 16 | x | x
CCCCCCSc1ccc([C@@H]2[C@@H]3C(=O)N(CC)C(=O)[C@@H]3[C@]3(C(=O)OC)CCCCN23)cc1 | 0 | 0 | x | 68 | 52* | 6 | x
CCC(=O)N1CCCC(C)(C(=O)NS(=O)(=O)c2ccccc2Cl)C1 (configuration not stated) | -2 | x | x | x | x | x | x
O=C(Nc1nc(-c2ccccn2)cs1)c1cccc(-n2cnnn2)c1 | 0 | 76* | -15 | 32 | 77* | 69* | 26
Cc1cc(C)cc(OCC(=O)OCC(=O)NC2CCCCCCC2)c1 | -2 | -4 | -1 | -12 | 22 | x | x
CCOc1cc(CNCCCN2CCOCC2)cc(Br)c1OCC(=O)Nc1cccc(C(F)(F)F)c1 | 4 | 69 | 63 | 14 | 98* | 71* | 45*
COc1ccc(-c2csc(N(CCCN(C)C)C(=O)c3ccc(C(C)(C)C)cc3)n2)cc1 | 26 | 4 | 13 | 26 | 54* | 39 | x
C[C@H](NC(=O)c1nc[nH]c1C(=O)N[C@@H](Cc1ccccc1)C(=O)OC(C)(C)C)c1ccccc1 | -1 | -9 | 11 | 48 | 50* | -4 | x
Cc1ccc(S(=O)(=O)N2CCN(c3ccc(C(F)(F)F)cc3[N+](=O)[O-])CC2)cc1 | 6 | x | -10 | x | -2 | x | x
C[C@@H]1COC(=O)[C@H](NC(=O)OCC2c3ccccc3-c3ccccc32)C/C=C\C[C@@H](CC(=O)N(CCO)Cc2ccccc2)C(=O)N1 | -2 | 39 | x | x | -3 | x | x
Cc1c(C)c2ccc(OCC(=O)Nc3ccccn3)c(C)c2oc1=O | 0 | -6 | 3 | 38 | 88* | 90* | 52*
Cc1c(N=C2NN=C(c3c[nH]c4ccccc34)CS2)c(=O)n(-c2ccccc2)n1C | 0 | 0 | -12 | -3 | -25 | x | x
CCN(CC)S(=O)(=O)c1ccc(N/N=C/c2cc(OC)ccc2O)nc1 | 4 | 108* | 23 | 104* | 80* | 83* | 23
CC(=O)Nc1ccc(S(=O)(=O)Oc2ccc3c(c2)C(C)=CC(C)(C)N3)cc1 | x | 34 | 28 | 32 | 98* | 79* | 21
CC(Oc1ccc(Br)cc1)C(=O)Nc1ccc(S(=O)(=O)N(C)C2CCN(C)CC2)cc1 (configuration not stated) | 0 | 22 | 3 | 29 | 59* | 39 | 76*
CCN(CC)S(=O)(=O)c1cccc(C(=O)NNC(=O)c2ccc3[nH]c(=O)c(=O)[nH]c3c2)c1 | -1 | 2 | -7 | -3 | 12 | x | x
COC(=O)C[C@H]1C[C@@H]2c3cc(NC(=O)NC4CCCC4)ccc3O[C@@H]2[C@@H](CO)O1 | 0 | x | x | x | x | x | x
O=C(Nc1cccc(-c2cnc3ccccc3n2)c1)c1cccc(NC(=O)c2ccco2)c1 | 16 | 13 | 57 | x | 68* | 65* | 88*
Cc1cc(C)n(-c2nc(Nc3ccccc3C(F)(F)F)nc(-n3nc(C)cc3C)n2)n1 | -7 | 82* | 21 | 59 | 69* | 35 | x

Screens from PubChem BioAssay.
